# Reference: PubChem BioAssay AID1850 (Southern Research Specialized Biocontainment Screening …, 2009)
# Among all 310,000 compounds or so, about 1,000 (0.32%) were called active. Only a sample is shown. Results with a measured potency or affinity are listed apart. A number with no mark means an inactive call. No rule for the calls is given here.
# Test: Inhibition of PhoP regulon, Salmonella typhi GFP reporter cells, confirmation, 4 h (AID 1850);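 also: 0% = induced wells with vehicle and 100% = uninduced wells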
# Settings: Salmonella Typhi PhoP-promoter GFP reporter, fluorescence, at 50 µM, stronger effect = higher value
row,Structure (SMILES),inhibition [%]
1,COc1ccc(CCC(=O)NCCS(=O)(=O)N2CCN(c3ccc(F)cc3)CC2)cc1,3.06
2,O=C(c1ccccc1)N1N=C(C(F)(F)F)CC1(O)c1ccc(F)cc1 (stereo unspecified),-5.13
3,CCOC(=O)c1ccc(S(=O)(=O)N2CCN(C(=O)CSc3nc4ccccc4o3)CC2)cc1,1.15
4,CC(=O)c1c(C(C)=O)c(C)n(NC(=O)c2ccc(Cl)cc2)c1C,2.98
5,CN(C)C1=NCC(CSC(=N)N)S1 (stereo unspecified),-1.53
6,CCOc1ccc(N2CC(C(=O)Nc3ccc4c(c3)OCO4)CC2=O)cc1 (stereo unspecified),2.26
7,Cc1ccc(C(=O)Nc2nnc(S(=O)(=O)N3CCC(C)CC3)s2)cc1,4.17
8,O=C(COC(=O)c1ccc(Cl)c(S(=O)(=O)N2CCCC2)c1)NC1CCCCC1,5.96
9,COc1c2ccccc2c(OC)c2ccccc12,-8.01
10,CCOc1ccc(Nc2nc3ccccc3c(=O)s2)cc1,10.5
11,Cc1c2ccccc2nc2ccccc12,-14.3
12,CCOc1ccc(Nc2cc(C)c3ccccc3n2)cc1,10.8
13,CCOC(=O)C(Cc1ccccc1)NC(=O)CNC(=O)CNC(=O)OCc1ccccc1 (stereo unspecified),4.1
14,CC1CCCCN1C(=O)COC(=O)c1cc([N+](=O)[O-])ccc1N (stereo unspecified),0.19
15,COCCN(C(=O)COC(=O)CC1CCCCC1)c1c(N)n(Cc2ccccc2)c(=O)[nH]c1=O,-6.56
16,COc1ccc(/C=C(\NC(=O)c2ccco2)C(=O)NCCc2nc3ccccc3[nH]2)cc1,4.61
17,Cc1cc(N(CCCl)CCCl)ccc1/C=N/N=C(\N)c1cnccn1,1.24
18,CC(C)(C)c1ccc(C(=O)NCC(=O)OCC(=O)Nc2nc(-c3ccc(F)cc3)cs2)cc1,6.97
19,Cc1ccc(C)c2[nH]c(=O)c(CN(CC3CCCO3)S(=O)(=O)c3ccc4c(c3)OCCO4)cc12 (stereo unspecified),-7.59
20,CCN(CC)CCN1C(=O)c2cccc3cc(N)cc(c23)C1=O,6.76
21,NC(=O)CN1CCN(CCN2C(=O)c3cccc4cccc(c34)C2=O)CC1,10.1
22,Cc1ccc(OCCCCCCN2CCNCC2)cc1,11.8
23,CC(C)(c1ccccc1)c1ccc(OCCN2CCOCC2)cc1,-18
24,COCCNCCCOc1ccc(C(C)(C)c2ccccc2)cc1,3.55

row,Structure (SMILES),inhibition [%]
1,CC(C)(C)c1ccc(OCCCN2CCCC2)cc1,-5.11
2,CC1CCN(CCCCOc2ccc(C(C)(C)C)cc2)CC1,-0.73
3,COCCCNCCCOc1ccc(C(C)(C)c2ccccc2)cc1,0.01
4,Cn1c(SCC(=O)Nc2ccc3c(c2)OCCO3)nnc1-c1ccccn1,-2.36
5,COCCNc1c([N+](=O)[O-])c(=O)n(-c2ccccc2)c2ccccc12,-1
6,Cn1c(N)c(N2CCN(c3ccccc3)CC2)c(=O)[nH]c1=O,-2.5
7,O=C(COC(=O)CCC(=O)c1ccc(F)cc1)NCc1ccco1,11.3
8,COC(=O)c1sc2ccccc2c1NC(=O)c1ccc(S(=O)(=O)N2CCCCC2)cc1,10.9
9,CN(CCOc1ccc(Cl)cc1)C(=O)C1CCN(C(=O)c2ccc(Cl)cc2)CC1,-3.38
10,CCCC(=O)NC(c1cccs1)c1cc([N+](=O)[O-])c2cccnc2c1O (stereo unspecified),-5.59
11,CC(C)C(=O)NC(c1cccs1)c1cc([N+](=O)[O-])c2cccnc2c1O (stereo unspecified),-8.78
12,CCCC(=O)NC(c1ccco1)c1cc(Cl)c2cccnc2c1O (stereo unspecified),-13.5
13,CC(=O)NC(c1ccccc1)c1cc([N+](=O)[O-])c2cccnc2c1O (stereo unspecified),0.16
14,COc1ccc(S(=O)(=O)N2CCOCC2)cc1N=Nc1sc(N)nc1-c1ccccc1,0.93
15,CCCCCOC(=O)CC(C(=O)OCCCCC)N1CCCCC1 (stereo unspecified),1.36
16,CCCCOC(=O)C1CCCC(C(=O)OCCCC)N1 (stereo unspecified),2.58
17,CCCCCCCCOC(=O)C[N+](C)(C)C/C=C(/C)Cl,-1.52
18,CCCCCCCCCCOC(=O)C[N+](C)(C)C/C=C(/C)Cl,-3.67
19,CC12CN3CCN(CC(C3)/C1=N/NC(=O)Nc1ccccc1)C2,3.04
20,CCOc1ccc(NC(=O)CN(C)C(=O)c2cn3ccccc3n2)cc1OCC,-2.5
21,O=C(c1ccc(F)cc1)C1CCN(C(=S)Nc2ccc(F)cc2)CC1,1.13
22,C/C(=N\NC(=O)c1nnn(-c2nonc2N)c1-c1ccc2c(c1)OCO2)c1ccccc1,-37.7
23,CC1CN(CCOc2ccc(Cl)cc2Cl)CC(C)O1 (stereo unspecified),10.8
24,CC1CC(C)CN(CCOc2cccc(Cl)c2Cl)C1 (stereo unspecified),-0.58

row,Structure (SMILES),inhibition [%]
1,CC1CC(C)CN(S(=O)(=O)N2CCCC(C(=O)NCCc3ccccc3)C2)C1 (stereo unspecified),6.06
2,NS(=O)(=O)c1ccc(CCNC(=O)c2cc([N+](=O)[O-])ccc2N2CCCCC2)cc1,7.9
3,O=C(CCc1ccc(S(=O)(=O)N2CCOCC2)cc1)N1CCN(Cc2ccc3c(c2)OCO3)CC1,-0.09
4,CCN1CCN(CCNC(=O)c2ccc(/C=C3/Sc4ccccc4N(Cc4cccc(Cl)c4)C3=O)cc2)CC1,47.7
5,CCN1CCN(CCNC(=O)c2ccc3c(c2)N(Cc2ccc(F)cc2)C(=O)c2ccccc2S3=O)CC1 (stereo unspecified),-3.27
6,Cc1ccc(C(=O)Nc2cccc(C(=O)NC3CCCCC3)c2)cc1,7.56
7,CCOC(=O)c1c(C)c(-c2ccccc2)n(CC(=O)N2CCN(C)CC2)c1C,-2.34
8,O=C1Nc2ccccc2C1=Nc1cccc([N+](=O)[O-])c1,6.17
9,O=C1Nc2ccccc2Nc2ccc([N+](=O)[O-])cc21,-12.2
10,COc1ccccc1OCc1ccc(C(=O)NCc2ccco2)o1,-2.77
11,COc1ccc2cc(C(=O)N/N=C/c3sc4ccccc4c3O)ccc2c1,-4.14
12,O=C(N/N=C/c1ccccc1O)c1cccc2ccccc12,3.31
13,COc1ccc(C(=O)N/N=C/c2c[nH]c3ccccc23)cc1,4.58
14,O=C(N/N=C/c1sc2ccccc2c1O)c1ccccc1,-3.49
15,Cc1ccc(CN2CCCN(Cc3ccc(F)cc3Cl)S2(=O)=O)cc1,0.28
16,O=C(O)C1CC(O)CN1c1nc(Cl)ccc1[N+](=O)[O-] (stereo unspecified),4.36
17,O=C1CC2(CCCC2)Oc2ccccc21,9.18
18,CC(C)Nc1cc(C(C)(C)C)nc2c(-c3ccccc3)cnn12,0.99
19,CC(C)(C)c1cc(NCc2ccccn2)n2ncc(-c3ccc(Cl)cc3)c2n1,-9.09
20,CC(C)(C)c1cc(NCCCn2ccnc2)n2ncc(-c3ccccc3)c2n1,12.3
21,CC(C)(C)c1cc(NCCCn2ccnc2)n2ncc(-c3ccc(Cl)cc3)c2n1,-8.35
22,COC(=O)[C@@H](NC(=O)N1CCC(Cc2ccccc2)CC1)C(C)C,-13.1
23,CC(C)C(C(=O)NCC1CCCO1)N(C(=O)CNS(=O)(=O)c1ccc(F)cc1)C1CCCCC1 (stereo unspecified),-5.01
24,CC1(C)N=C(N)NC(Nc2ccccc2)=N1,3.29

row,Structure (SMILES),inhibition [%]
1,Cc1cccc(C)c1NC1=NC(C)(C)N=C(N)N1,-2.14
2,Cc1cccc(NC2=NC(C)(C)N=C(N)N2)c1,-5.24
3,Cc1ccccc1NC1=NC(C)(C)N=C(N)N1,2.17
4,CCCCC(=O)N/N=C/c1ccc(N2CCOCC2)c([N+](=O)[O-])c1,5.66
5,O=C(c1cc(Cl)cc(Cl)c1)N1CCN(c2cc(C(F)(F)F)nc3ccccc23)CC1,0.46
6,CN1N=C(C(C)(C)C)CC1=O,-12.7
7,OCCC1CN(Cc2nc3ccccc3[nH]2)CCN1C1CCCC1 (stereo unspecified),3.25
8,COc1cc(C(=O)O/N=C2/C=C(C)C(=O)C=C2C)cc(OC)c1OC,-6.02
9,COc1cc(C(=O)ON=C2C=C(C)C(=O)C(C)=C2)cc(OC)c1OC,-6.42
10,CCc1ccccc1N(CC(=O)N1CCCC1)S(C)(=O)=O,6.01
11,CCNc1c2c(nc3ccccc13)CC(C)(C)CC2=O,-3.19
12,Cc1c2c(nc3ccccc13)CC(C)(C)CC2=O,-15.3
13,CCC(=NCc1cccnc1)c1c(O)n(-c2ccc(C)cc2)c(=O)[nH]c1=O,-4.52
14,O=C(COc1ccc2c3c(c(=O)oc2c1)CCC3)N[C@@H](CSCc1ccccc1)C(=O)O,11.7
15,N#C/C(=C\c1cc(O)c(O)c(O)c1)C(N)=O,5.26
16,CCOC(=O)c1ccc(CNCc2ccc(C)cc2)cc1,-2.32
17,CCOC(=O)c1ccc(CNCc2ccccc2)cc1,-2.61
18,Cc1noc(C)c1COc1ccc(C(=O)N2CCN(S(=O)(=O)c3ccc(Cl)cc3)CC2)cc1,-8.91
19,CSc1ccccc1NC(=O)CN(C)C(=O)CCc1c[nH]c2ccccc12,2.89
20,CC(C)(C)c1ccc(OCCON2C(=O)CCC2=O)c(Cl)c1,10.3
21,CNCCCOc1ccc(Cl)cc1C(C)(C)C,18.7
22,CCCCNC(=O)c1cccc(NC(=O)C(=O)c2ccccc2NC(C)=O)c1,0.04
23,COc1ccc(-c2csc(N=C(N)N)n2)cc1,4.34
24,Cc1ccc(-c2csc(N=C(N)N)n2)cc1,3.62
